The values that follow come from the OligoGym collection.
Also: reference of the scale not given here.

For one experiment, the target named is TAS1R2. The experiment in a line: pooled miR-30 sensor sort-seq; sequence = guide strand. As to conditions: shRNA.
Take TAGAAGAGGATCATGTAGCACT: the sensor-assay potency score (higher = more potent) is -0.0652.
With TTCATATTCATCTTCAGTGTGG, the sensor-assay potency score (higher = more potent) amounted to 0.0168.
The same measure, in the same setting: the same measure for TAGCACACATCCACGATCTCAT: 0.125; for TTCATCTTCAGTGTGGTTGAGG: -0.161; for TAGAAGGTCATGCTGAGGGTGA: -0.126.
On the same count and under the same terms, the same measure for TAGGCAGACATGAAGGTGCAGA: -0.389; for TTGCAGGTATAGCTCTGGCTGG: -1.05; for TAGGACCACTCGTTATTCGGGC: -0.986.
Take TTGTTGATCTCCTCCACCGCAA: the sensor-assay potency score (higher = more potent) is -0.437.
In turn, ATAGGTGTCGCTGCTCACCAGC returned a sensor-assay potency score (higher = more potent) of -0.83.
The same measure, in the same setting: to TAGACCGCAGAGTACACGCTGT belongs -0.157.

In another experiment the target is TAS2R31. The experiment is described as above. Particulars: shRNA.
On to TTAACAGCAAAAAACATAGCAG, for which the sensor-assay potency score (higher = more potent) is -0.409.
On the same count and under the same terms, to TACAGTCGCATCTGAAAGGTAC belongs -0.71; to TAACAGCAAAAAACATAGCAGG, -0.785; to TTGATCTTCCAAGTCAAGTTTC, -0.849.
Still for that read-out and setting: the same measure for TAGAACCACTACCACACTGGAA: -1.01; for AATAGAACCACTACCACACTGG: 0.475; for TCCAATAACAAATAGAACCACT: -1.14.
On the same count and under the same terms, the same measure for TTCTTTTGTCCGTACAATCTCT: -0.58; for TTTTGTCCGTACAATCTCTTTC: -0.469.
As for TTACAGTCGCATCTGAAAGGTA, the sensor-assay potency score (higher = more potent) was -0.265.

In another experiment the target is TBC1D10A. The experiment is described as above. As to conditions: shRNA.
In turn, TTGTGCTTCTTGGCCATCCATT gave a sensor-assay potency score (higher = more potent) of -1.02.
In turn, TCACAGAAGAACATGTCCCAGA showed a sensor-assay potency score (higher = more potent) of -0.251.
Sequence TTGTTGAGCATGTCCAGCCACT returned a sensor-assay potency score (higher = more potent) of -1.14.
Still for that read-out and setting: to TTCTGCTGTAACTTCACCTTGC belongs 0.827; to TTGGGGGCTGAGTCCTTCGGGG, -1.22.
Same read-out and setting: the same measure for TTCTGCATCCAAGATAGCCTTG: -0.737; for ATCGCCTCCAGTTTCTCGCTGT: -0.233; for TTTTACACAAAGAACACCCCAC: 0.708.
The same measure, in the same setting: to TTCACAGAAGAACATGTCCCAG belongs -0.889.
The sequence TTGCTCAGCAGGCATATGCATG gave a sensor-assay potency score (higher = more potent) of -1.58.
TTTCTCGCTGTAGTAGCCGGGC registered a sensor-assay potency score (higher = more potent) of -0.648.
TTGAGCATGTCCAGCCACTTGG came in with a sensor-assay potency score (higher = more potent) of -0.533.

Another experiment deals with TBC1D7. Described as above. As to conditions: shRNA.
Consider TAACTTCCCAGACTCCAGCTGA, for which the sensor-assay potency score (higher = more potent) is -0.346.
On the same count and under the same terms, to TATCTTCTCTGCACTGTTCAGT belongs 0.23; to TTGTTATCTTCTCTGCACTGTT, -0.778.
The same measure, in the same setting: to TCTCATAATATACTGAACGAAA belongs -1.27; to TTTAATTGGTTCACAAAGCGTC, -0.134.
On the same count and under the same terms, to TTGCTCACGATCGCGTCTGAGC belongs -1.01; to TCAAGTATTGTTCAAACGCTTT, -1.28.
